{"source": "PubChem BioAssay (Tox21)", "note": "Where “and” joins values, the source holds several entries; their conditions need not be identical. Identical values can stand only once. Inconclusive results are not listed. Entries that show only a call come without a potency. Values without a mark were called inactive. Calls of active or inactive are those of the source. Calls come from the whole dose curve. Potency is the fitted concentration of half-maximal effect."}
{"assay": "qHTS assay to identify small molecule agonists of the endoplasmic reticulum stress response signaling pathway - cell viability counter screen (AID 1159517); note: nearly all actives have a fitted effect of over 50% in size", "details": "ESRE-bla HeLa viability, CellTiter-Glo luminescence, 5 h; series mostly up to 61 µM; activity change, negative = cytotoxicity: at the top concentration", "excerpt": "U.S. Tox21 Program National Center for Advancing Translational Sciences [NCATS] NIH Chemical Genomics Center [NCGC] U.S. Environmental Protection Agency [EPA] National Institutes of Environmental Health Sciences [NIEHS] National Toxicology Program [NTP] U.S. Food and Drug Administration [FDA] Tox21 Assay Overview: Endoplasmic Reticulum (ER) plays an important role in cellular signaling, protein folding/maturation, stress response, lipid biosynthesis, calcium storage and release etc. Under stress conditions, proteins in ER misfold or unfold, and leading to the expression of ER stress responsive genes. ER stress has been associated with a variety of pathophysiological conditions such as cancer, inflammation, neurodegenerative diseases, diabetes, ischemic heart disease etc. To identify the compounds that induce ER stress response, an ER stress reporter cell line, CellSensor ESRE-bla HeLa (Life Technologies, Carlsbad, CA) containing a beta-lactamase reporter gene under control of the Endoplasmic reticulum Stress Response Element (ESRE) was used to screen Tox21 10K compound library. The cytotoxicity of the Tox21 compound library against the ESRE-bla HeLa cell line was tested in parallel by measuring cell viability using the CellTiter-Glo assay in the same wells.\nTox21 Assay Protocol Summary: ESRE-bla HeLa cells were dispensed at 1,500 cells/6 uL of assay medium per well into black wall/clear-bottom 1536-well plates using a Multidrop Combi (ThermoFisher Scientific, Waltham, MA) dispenser. After the assay plates were incubated at 37 C and 5% CO2 for an overnight, 23 nL of compounds dissolved in DMSO, positive controls or DMSO only was transferred to the assay plate by a Pintool station (Kalypsys, San Diego, CA). The assay plates were incubated at 37 C and 5% CO2 for 5 hr. One uL of LiveBLAzer B/G FRET substrate (Life Technologies) was added using a FRD (Flying Reagent Dispenser, Aurora Discovery, San Diego, CA) and the plates were incubated at room temperature for 2 hr. Fluorescence intensity (405 nm excitation, 460 nm and 530 nm emissions) was measured using an Envision plate reader (PerkinElmer, Shelton, CT). For cytotoxicity, 4 ul/well of CellTiter-Glo reagent was added into the assay plates using an FRD. After 30 min incubation at room temperature, the luminescence intensity was measured using a ViewLux plate reader (PerkinElmer)."}
{"smiles": "OCC1CCCO1", "note": "(stereo not given)", "activity change, negative = cytotoxicity": "1.77% [at 78.8 µM]"}
{"smiles": "COC(=O)c1ccc(C(=O)OC)cc1", "Potency": "inactive"}
{"smiles": "CCOC(=O)[C@H](CCc1ccccc1)N[C@@H](C)C(=O)N1Cc2ccccc2C[C@H]1C(=O)O", "Potency": "inactive"}
{"smiles": "NCCc1ccc(O)c(O)c1", "activity change, negative = cytotoxicity": "-5.3%"}
{"smiles": "O=C(Cl)c1c(Cl)c(Cl)c(C(=O)Cl)c(Cl)c1Cl", "Potency": "inactive"}
{"smiles": "CN(C)c1cccc(O)c1", "Potency": "inactive"}
{"smiles": "CCCCOCCOCCOC(=O)CCCCC(=O)OCCOCCOCCCC", "activity change, negative = cytotoxicity": "11.5%"}
{"smiles": "CCCCC(CC)COC(C)=O", "note": "(stereo not given)", "activity change, negative = cytotoxicity": "4.15%"}
{"smiles": "NC(=O)/N=N/C(N)=O", "activity change, negative = cytotoxicity": "-2.27%"}
{"smiles": "C=C1CC[C@H](O)CC1=C/C=C1\\CCC[C@]2(C)[C@@H]([C@H](C)/C=C/[C@H](C)C(C)C)CC[C@@H]12", "activity change, negative = cytotoxicity": "17.8%"}
{"smiles": "OC1CCCC1", "Potency": "inactive"}
{"smiles": "CNC[C@H](O)[C@@H](O)[C@H](O)[C@H](O)CO", "Potency": "inactive"}
{"smiles": "Cc1ccc(C(=O)O)o1", "activity change, negative = cytotoxicity": "-18.7% [at 78.8 µM]"}
{"smiles": "O=S(=O)(O)c1cc(S(=O)(=O)O)c2c(N=Nc3ccccc3)c(O)ccc2c1", "activity change, negative = cytotoxicity": "7.21% [at 78.8 µM]"}
{"smiles": "CCc1ccc(O)cc1", "Potency": "inactive"}
{"smiles": "C=C(C#N)C(=O)OCC", "activity change, negative = cytotoxicity": "11%"}
{"smiles": "CN(CCOc1ccc(CC2SC(=O)NC2=O)cc1)c1ccccn1", "note": "(stereo not given)", "Potency": "inactive"}
{"smiles": "OC[C@@H](O)[C@@H](O)[C@H](O)[C@@H](O)CO", "Potency": "inactive"}
{"smiles": "CC[Si](OC(C)=O)(OC(C)=O)OC(C)=O", "activity change, negative = cytotoxicity": "7.15%"}
{"smiles": "Oc1ccc2ccccc2c1", "Potency": "inactive"}
{"smiles": "O=Nc1ccc(O)cc1", "Potency": "inactive"}
{"smiles": "CCCCCCCCCCCCN", "Potency": "11.1 µM (active) and 21.9 µM (active) and 19.8 µM (active)"}
{"smiles": "O=C1N=C(O)CN1/N=C/c1ccc(-c2ccc([N+](=O)[O-])cc2)o1", "Potency": "inactive"}
{"smiles": "CCc1ccccc1O", "Potency": "inactive"}
{"smiles": "CC1=C(/C=C/C(C)=C/C=C/C(C)=C/CO)C(C)(C)CCC1", "Potency": "inactive"}
{"smiles": "CC(C)(N=C=O)c1cccc(C(C)(C)N=C=O)c1", "Potency": "inactive"}
{"smiles": "OCC#CCO", "Potency": "inactive"}
{"smiles": "C/C=C(C)/C=C/C=C(C)C", "activity change, negative = cytotoxicity": "20.6%"}
{"smiles": "O=[N+]([O-])c1cccc(Cl)c1", "activity change, negative = cytotoxicity": "-4.7%"}
{"smiles": "Nc1c(S(=O)(=O)O)cc(Br)c2c1C(=O)c1ccccc1C2=O", "Potency": "inactive"}
{"smiles": "NC(=O)NNc1ccccc1", "activity change, negative = cytotoxicity": "-2.49%"}
{"smiles": "O=C(O)c1cc(-c2ccccc2)nc2ccccc12", "activity change, negative = cytotoxicity": "11.2%"}
{"smiles": "CC1Cc2ccccc2N1NC(=O)c1ccc(Cl)c(S(N)(=O)=O)c1", "note": "(stereo not given)", "activity change, negative = cytotoxicity": "15.8%"}
{"smiles": "CC(C)(C)C(=O)C1C(=O)c2ccccc2C1=O", "Potency": "inactive"}
{"smiles": "Nc1nc2ncc(CNc3ccc(C(=O)N[C@@H](CCC(=O)O)C(=O)O)cc3)nc2c(=O)[nH]1", "Potency": "inactive"}
{"smiles": "C[C@@H]1O[C@@H](OC[C@H]2O[C@@H](Oc3c(-c4ccc(O)c(O)c4)oc4cc(O)cc(O)c4c3=O)[C@H](O)[C@@H](O)[C@@H]2O)[C@H](O)[C@H](O)[C@H]1O", "activity change, negative = cytotoxicity": "2.19% [at 78.8 µM]"}
{"smiles": "CC(C)(C)C1CCC(O)CC1", "note": "(stereo not given)", "Potency": "inactive"}
{"smiles": "c1ccc2ccccc2c1", "Potency": "inactive"}
{"smiles": "CCCCC(CC)COC(=O)CCCCCCCC(=O)OCC(CC)CCCC", "note": "(stereo not given)", "activity change, negative = cytotoxicity": "4.73%"}
{"smiles": "Cn1c([N+](=O)[O-])cnc1COC(N)=O", "activity change, negative = cytotoxicity": "0.576%"}
